Only some compounds are listed: those with a hit (about 2.7% of all), similar ones and a draw of the others.
gsp antagonist – gsp mutant antagonism | AID 624288 | gsp-mutant cells, cAMP HTRF, 30 min | Potency, µM (top dose mostly 76.9 µM), most hits filed as inhibitors | 340,000 tested, 0.4% active; calls by dose curve; cell line not stated here;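 further: intracellular cAMP measured with PDE inhibitor Ro 20-1724 present during compound exposure; nearly all actives have a fitted effect of over 65% in size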
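G418-selected cells were plated in DMEM/10% FBS for 16-24 h at 37C, then treated with compounds plus the PDE inhibitor […] (300 uM solution added) for 30 min at 37C. Intracellular cAMP was measured by HTRF after 30 min lysis at room temperature.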
RXFP1 agonist – RXFP1 (human) receptor agonism; Q9HBX9; HEK293T-RXFP1 cAMP TR-FRET, 30 min; response scale: percent of porcine relaxin response, buffer zero; Potency, µM (highest dose often 57.5 µM), actives largely listed as activators; 370,000 tested, 0.3% active; AID 2676; active means well fitted activation curve with a large enough effect; inconclusive means small, poorly fitted or top-dose-only effect; further: nearly all actives have a fitted effect of over 60% in size
Target sequence (Q9HBX9 whole entry, looked up): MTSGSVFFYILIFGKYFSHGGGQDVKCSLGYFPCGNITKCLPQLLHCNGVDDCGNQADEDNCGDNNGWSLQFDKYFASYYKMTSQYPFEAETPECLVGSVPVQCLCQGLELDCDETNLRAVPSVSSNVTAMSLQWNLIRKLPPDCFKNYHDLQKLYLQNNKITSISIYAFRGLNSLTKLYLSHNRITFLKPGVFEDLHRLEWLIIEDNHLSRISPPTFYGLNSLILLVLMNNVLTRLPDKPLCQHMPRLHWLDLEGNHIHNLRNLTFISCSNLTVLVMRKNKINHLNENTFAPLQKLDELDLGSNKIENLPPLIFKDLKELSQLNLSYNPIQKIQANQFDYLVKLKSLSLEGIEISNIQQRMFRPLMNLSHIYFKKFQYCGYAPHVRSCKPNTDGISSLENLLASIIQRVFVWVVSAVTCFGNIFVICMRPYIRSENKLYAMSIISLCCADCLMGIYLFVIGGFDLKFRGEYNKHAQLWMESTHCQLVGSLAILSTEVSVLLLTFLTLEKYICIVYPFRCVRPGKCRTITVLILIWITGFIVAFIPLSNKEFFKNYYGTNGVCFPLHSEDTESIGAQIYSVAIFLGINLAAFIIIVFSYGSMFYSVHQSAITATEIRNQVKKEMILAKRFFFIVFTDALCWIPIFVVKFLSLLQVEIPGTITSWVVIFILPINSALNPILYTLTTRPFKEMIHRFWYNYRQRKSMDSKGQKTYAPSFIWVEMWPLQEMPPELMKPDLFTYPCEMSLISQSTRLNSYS
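Agonist response is measured as cAMP accumulation in an RXFP1-transfected HEK293T line under PDE4 inhibition. Values are scaled between buffer-only and 29 nM porcine relaxin, and EC50s come from standard Hill equation fits.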
RXFP1 antagonist – blocks the human relaxin receptor RXFP1; HEK293-RXFP1, relaxin-stimulated cAMP HTRF, 30 min; active compounds read low; activity change, negative = inhibition, % at 57.5 µM; 350,000 tested, 0.59% active; Q9HBX9; AID 1259400;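 active means activity change of -60% or lower, but not beyond a set lower limit; inconclusive means change between -60% and -40%, or beyond the set limit; inactive means change above -40%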
pAkt inh – inhibitors of Akt phosphorylation | Neuro2A IGF-stimulated pAkt S473 HTRF, 20 min; active compounds read low | activity change, % for hits at 50 µM | 360,000 tested, 0.32% active | AID 651550; in the data active means activity change below about -80%; inconclusive means mostly about -51% to -80%
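Single-point screen (50 µM final compound) in Neuro2A cells stimulated 20 min with 6 nM IGF at 37 deg C. After lysis, Ser473-phosphorylated Akt read by HTRF (ex 330 nm, em 615/665 nm) as the 665/615 ratio.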
gsp agonist – activates gsp, the McCune-Albright syndrome mutation; gsp mutant cells, cAMP HTRF, 30 min; Potency, µM (titrated, usually from 76.9 µM), usual class: activators; 340,000 tested, 0.13% active; active means well fitted activation curve with a large enough effect; inconclusive means small, poorly fitted or top-dose-only effect, or another doubt; inactive means no such curve, though single readings can be large or run the other way; cell line not stated here;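 further: phosphodiesterase inhibitor Ro 20-1724 added with compounds to block cAMP breakdown; nearly all actives have a fitted effect of over 60% in size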
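Cells stably selected in G418 were plated at 2000/well, grown 16-24 hr, then given compounds in DMSO with the PDE inhibitor […] (300 uM solution added) for 30 min at 37C; cAMP was read by HTRF.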
ClpP mod – qHTS Assay for Activators of ClpP; ATP-dependent Clp protease proteolytic subunit (Bacillus subtilis (strain 168)), P80244; purified B. subtilis ClpP, FRET peptide cleavage, 20 min; Potency, µM (titrated, usually from 57.5 µM); 340,000 tested, 1.9% active; AID 651965, 2013; active means well fitted falling curve with a large enough effect; inconclusive means small, poorly fitted or top-dose-only effect; inactive means no such curve, though single readings can be large or run the other way; further: the source files actives as falling curves though it sought activators and does not explain the sign; nearly all actives have a fitted effect of over 65% in size
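ClpP 10 microg/mL final, pH 8 Tris/KCl buffer with BSA, glycerol, Tween-20; compound pinned in; FRET-FV substrate; RT 20 min; Ex320/Em430; ΔFRET vs ADEP 5.8 microM, DMSO, no enzyme.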
Large screens that a line does not name were inactive.

COc1ccc(N2CCN(c3ccc(N4C(=O)COCC4=O)cc3[N+](=O)[O-])CC2)cc1	ClpP mod 28µM
Cc1c2cccn2cc[n+]1C	ClpP mod 10µM
O=C1NC(=Nc2ccc(O)cc2)S/C1=C/c1ccco1	RXFP1 antagonist -61 (no result: ClpP mod)
O=C(NC(=S)NCc1ccccc1)C1CCCCC1	ClpP mod 13µM
O=C(O)c1ccc2nc(-c3ccco3)c(-c3ccco3)nc2c1	RXFP1 antagonist inconclusive, gsp agonist 3.5µM (no result: ClpP mod)
CSc1ncnc2c1ncn2CCCNCc1ccccc1	gsp agonist inconclusive (no result: gsp antagonist, RXFP1 agonist)
Cc1ccc(-n2nnnc2C(Cl)c2nnnn2-c2ccc(C)cc2)cc1	RXFP1 antagonist -63.2
CC(C)Oc1ccc(Cn2c(-c3ccco3)n[nH]c2=S)cc1	gsp antagonist inconclusive, ClpP mod 28µM
CC1CCN(c2nc(-c3ccccc3)cc(C(F)(F)F)n2)CC1	ClpP mod inconclusive
COC(=O)c1[nH]c2cc(OC)ccc2c1NC(=O)CCN1CCN(c2ccccc2)CC1	none
COc1ccc(C(CC(=O)O)c2cc(OC)c(OC)c(OC)c2)cc1OC (stereo not given)	ClpP mod 32µM (no result: RXFP1 agonist)
CCNC(=S)N(CCO)Cc1cc2cc3c(cc2[nH]c1=O)OCO3	none
O=C(Cc1ccc(S(=O)(=O)N2CCOCC2)s1)Nc1ccccc1Br	none
O=C(O)CCc1ccc(-c2cccs2)n1CC1CCCO1 (stereo not given)	gsp agonist inconclusive, ClpP mod 25µM
CC[N+](CC)(CCCCS(=O)(=O)[O-])CCNP1(=O)C=C(c2ccccc2)OC(c2ccccc2)=C1	RXFP1 agonist 15.8µM, gsp agonist inconclusive
CCOC(=O)c1cnc2ccc(C)cc2c1Nc1ccc(N(CC)CC)cc1	RXFP1 antagonist -70 (no result: gsp antagonist, pAkt inh, gsp agonist)
O=C(CN1C(=O)COc2ccc(S(=O)(=O)N3CCCC3)cc21)N1CCN(c2ccc(F)cc2)CC1	none (no result: gsp antagonist, RXFP1 antagonist, pAkt inh, gsp agonist)
COc1ccc(N2CCN(C(=O)CCCn3c(=S)[nH]c4cc5c(cc4c3=O)OCO5)CC2)cc1	RXFP1 antagonist -69, gsp agonist inconclusive (no result: pAkt inh)
Cc1ccc(CN(C(=O)c2csnn2)C(C(=O)NC2CCCC2)c2cccnc2)cc1 (stereo not given)	none (no result: ClpP mod)
O=C(O)CCSc1ccc2ccccc2n1	RXFP1 agonist 17.8µM, gsp agonist inconclusive
COC(=O)C1=CN(c2ccc(N3CCOCC3)cc2)C(N)=C(C#N)C1c1cccc(OC)c1OC (stereo not given)	none (no result: gsp antagonist, RXFP1 agonist, RXFP1 antagonist, gsp agonist)
COc1cn(CC(=O)Nc2cccc(C)c2)c(CN2CCCCC2)cc1=O	none (no result: gsp antagonist, pAkt inh, gsp agonist)
CC(C)C[C@H](NC(=O)c1nc[nH]c1C(=O)NCc1ccccc1)C(=O)OCc1ccccc1	none (no result: RXFP1 antagonist, gsp agonist)
CCOc1cc(CNC(=O)Cn2c(-c3cccs3)cc3cc(F)ccc32)ccc1OC	ClpP mod 25.1µM (no result: gsp antagonist, pAkt inh, gsp agonist)
COC(=O)c1sc2ccccc2c1-n1cccc1C(=O)C(=O)Nc1ccc(Cl)cc1	ClpP mod 14.1µM
CC(=O)NC(C)Cc1cn(Cc2ccccc2)c2ccccc12 (stereo not given)	none
COc1ccccc1N1CCN(CC(O)COc2cc(OC)c(OC)c(OC)c2)CC1 (stereo not given)	none (no result: gsp antagonist, RXFP1 agonist, pAkt inh, gsp agonist, ClpP mod)
Cc1ccc(-c2cc(C(F)F)nc(N3CCC(C)CC3)n2)cc1	ClpP mod 25µM
Cc1cc(=O)n2c(nc3ccccc32)[nH]1	ClpP mod 14µM
CCOc1cc(-c2nc(-c3ccc(OC)cc3)no2)cc(OCC)c1OCC	none
Cc1ccccc1C(=O)NN1CC(C(=O)OCc2ccc(Cl)c(Cl)c2)CC1=O (stereo not given)	gsp antagonist 32µM
CSc1ccccc1C(=O)Nc1cccc([N+](=O)[O-])c1	none
Nc1ccc(Oc2ccc(N)c([N+](=O)[O-])c2)cc1[N+](=O)[O-]	gsp agonist inconclusive (no result: gsp antagonist, RXFP1 agonist)
NC(=O)c1ccccc1N/C=C1\CCCCC1=O	gsp antagonist 50.1µM
CC(=O)NC(c1ccccc1)c1nc(-c2ccc(C)c(C)c2)cs1 (stereo not given)	none (no result: gsp antagonist, RXFP1 agonist, RXFP1 antagonist, gsp agonist)
Cc1cccc(C)c1NC(=O)CN(C)C(=O)c1cc(S(=O)(=O)N(C)C)ccc1N1CCCC1	none
CCOC(=O)c1sc(C)c2c1NC1(CCCCC1)NC2=O	ClpP mod 32µM
COc1ccccc1C(C)NCC(=O)NCC(=O)Nc1ccc(F)c(F)c1F (stereo not given)	none (no result: ClpP mod)
Cc1ccc(CNC(=O)C(C)n2nc(C)c3sc4ccccc4c3c2=O)cc1 (stereo not given)	RXFP1 agonist 32µM (no result: gsp antagonist, pAkt inh, gsp agonist)
O=C(COc1cccc(Br)c1)N/N=C1\CCSC1	ClpP mod 22.4µM
O=C(NC(=S)Nc1ccccc1N1CCOCC1)c1ccccc1F	none
CC(=O)Nc1ccc(NCC(O)COc2ccccc2)cc1 (stereo not given)	none
CCN(CC)c1ccc(N=Cc2ccc([N+](=O)[O-])o2)cc1	gsp antagonist inconclusive, RXFP1 antagonist -67.3
COc1ccc(CCNCc2c(C(=O)O)c(C)n(Cc3cccc(Cl)c3)c2C)c(OC)c1OC	none (no result: gsp antagonist, pAkt inh, gsp agonist)
CC(=O)c1ccc(N2CCN(CC(O)COC(c3ccccc3)c3ccccc3C)CC2)cc1 (stereo not given)	gsp antagonist inconclusive (no result: ClpP mod)
CCOC(=O)Cn1nc(/C=C/c2ccc(C)cc2)ccc1=O	ClpP mod 32µM
COc1ccc(S(=O)(=O)NCC2CCCN(Cc3ccc(OC)cc3F)C2)cc1 (stereo not given)	gsp agonist inconclusive (no result: ClpP mod)
CN(C)CCN(Cc1ccco1)C(=O)c1cc2c(Cl)nc3ccccc3c2s1	none
C[C@H](NC(=O)c1nc[nH]c1C(=O)NCc1ccccc1)C(=O)OCc1ccccc1	gsp antagonist 11µM (no result: RXFP1 antagonist)
O=C(CCCn1c(=S)[nH]c2ccccc2c1=O)N1CCN(c2cccc(Cl)c2)CC1	RXFP1 antagonist -89 (no result: pAkt inh)
O=C(COc1ccc(Br)cc1)Nc1cccc2cccnc12	none (no result: gsp antagonist, pAkt inh, gsp agonist)
Cc1cc2ccccc2c[n+]1C	none (no result: gsp antagonist, RXFP1 agonist, RXFP1 antagonist, pAkt inh, gsp agonist)
CCc1nc(N2CCOCC2)c(C#N)c2c1COC(C)(C)C2	ClpP mod inconclusive
CNc1cnc(-c2ccc(F)c(F)c2F)cn1	none (no result: gsp antagonist, RXFP1 agonist, RXFP1 antagonist, gsp agonist)
CN(C)CCCN(C(=O)c1ccc2c(c1)CCCC2)c1nc2ccc(Cl)cc2s1	RXFP1 antagonist -77
Cc1ccc(NC(=O)CN(C)C(=O)C(C)OC(=O)c2ccccc2NCCO)cc1 (stereo not given)	ClpP mod 25.1µM
CCOc1ccc(CCNC(=O)CCCc2nnc3n(CC)c(=O)c4sccc4n23)cc1	none (no result: gsp antagonist, pAkt inh, gsp agonist)
COc1ccccc1NC(=O)N1CCCC(CNC(=O)c2ccccc2Cl)C1 (stereo not given)	gsp antagonist 45µM
Cc1ccc(N=C2NC(=O)/C(=C\c3ccco3)S2)cc1	none
COC(=O)c1cc(Cl)ccc1OC	none (no result: gsp antagonist, RXFP1 agonist, pAkt inh, gsp agonist, ClpP mod)
CCCCN(C(=O)Cn1ncc(Cl)c(Cl)c1=O)c1c(N)n(CC(C)C)c(=O)[nH]c1=O	none
CCOc1ccc(CCNS(=O)(=O)c2ccc(-c3ccc(=O)[nH]n3)o2)cc1OCC	none

From PubChem
